ELG1 DNA repair = inhibitors of ELG1-dependent DNA repair in HEK293T cells | 330,000 compounds, 2.3% hits | Potency, µM (series often up to 46.1 µM), actives largely listed as inhibitors | AID 504467 | HEK293T ELG1-luciferase reporter, luminescence, 16 h; DNA damage induced by 5-fluorouridine; also: nearly all actives have a fitted effect of over 55% in size
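Cells (2,000 per well) received 5-fluorouridine plus test compound or DMSO and were incubated 16 hr at 37 °C, 5% CO2. Luciferase activity was read by luminescence 30 min after ONE-Glo addition; signal suppression marked inhibition of damage-induced ELG1 function.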
Giardia kill = Giardia lamblia killing | activity change, % at 7.66 µM, hits read low | 340,000 compounds, 0.15% hits | Giardia lamblia trophozoite viability; in the data active = activity change below about -80%; inconclusive = between about -30% and that limit;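 also: parasites exposed to compound for two days anaerobically before the ATP read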
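Viability, read as ATP luminescence: trophozoites at 100 cells/well, compound added, 48 hrs anaerobic at 37 deg C, then 15-30 min room-temperature development before reading.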
FBPA coupling cs = inhibits coupling enzyme system, counter-screen for aldolase hits | 290,000 compounds, 0.67% hits | coupling enzyme system counterscreen, AmpLite Red fluorescence | AID 2472 | activity change, negative = inhibition, % at 58.2 µM, hits read low; in the data active = activity change below about -30%
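First, compound is pin-transferred into glyceraldehyde-3-phosphate coupling-enzyme reagent at 57.5 uM final and held 10 min at RT. Next, substrate, coupling system and AmpLite Red are added. After 20 min RT, fluorescence (525/598 nm) is read.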
Sfp inh = Sfp phosphopantetheinyl transferase inhibition | Q9F4F7 | Biochemical Sfp PPTase activity, qHTS | 310,000 compounds, 3.5% hits | Potency, µM, usual class: inhibitors;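 also: the enzyme is Sfp with the accession as filed and its product quenches rhodamine fluorescence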
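Sfp 15 nM + cpd, 15 min RT; start w/ rhodamine-CoA 5 uM, BHQ-2-YbbR 12.5 uM (final); 50 mM Hepes pH 7.6, 10 mM MgCl2, 0.01% NP-40, 0.01% BSA; read 525/598 nm at 0 and 30 min.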
Numbers stand for hits; i = inactive; ? = inconclusive; nt = no result given. A selection: hits, their analogues and other compounds. The true share with any hit is near 5.5%. Unless noted, calls follow the shape of the dose curve; as a rule, active = well fitted curve in the direction sought with a large enough effect; inconclusive = small, poorly fitted or top-dose-only effect, or another doubt; inactive = no such curve, though single readings can be large; an effect the other way counts as inactive or inconclusive.

SMILES	ELG1 DNA repair	Giardia kill	FBPA coupling cs	Sfp inh
COC(=O)N1C2CC3(C)C=C(C)OC1(C)C3c1ccccc12 (stereo not given)	nt	nt	i	i
O=C(CNC(=S)N(Cc1ccccc1)Cc1ccccc1F)NCc1ccc(Cl)cc1	23µM	i	i	i
CN1CCN(c2ncc3nc(-c4ccccc4)c(=O)n(CCc4ccccc4)c3n2)CC1	nt	nt	i	i
Cc1oc(-c2ccc(F)cc2)cc1-c1nn2c(-c3ccoc3C)nnc2s1	i	i	i	40µM
CN(C)S(=O)(=O)c1ccc(NC(=O)CSc2nc3ccccc3n2-c2ccccc2)cc1	?	i	i	i
COc1ccc(C(=O)NCCc2ccccc2)cc1OC	?	i	i	i
CCOc1cc(/C=N/NC(=O)c2ccc(CN3CCOCC3)cc2)ccc1OC	i	i	i	i
c1ccc(C2=Nn3c(nnc3-c3ccco3)SC2)cc1	?	i	i	50.1µM
Cc1c(Cl)cccc1NC(=S)NC(=O)c1cncc(Br)c1	nt	i	nt	nt
Cn1c(O)c(N=Nc2ccccc2)c2ccccc21	i	i	i	50µM
Nc1ncnc2c1ncn2[C@@H]1O[C@H](COP(=O)(O)O)[C@@H](O)[C@@H]1O	nt	nt	i	i
Cc1ccc(Nc2nc(NCc3ccco3)c3ccccc3n2)cc1	?	i	i	10µM
Cc1cccc(C2c3[nH]c4ccccc4c3CCN2C(=O)CN2CCOC2=O)n1 (stereo not given)	i	i	i	i
Cc1ccc(NC(=O)c2ccc3c(c2)N(CC(=O)N2CCCCC2)C(=O)C(C)(C)O3)cc1	13µM	i	i	i
S=C(Nc1ccccc1)N1CCN(C/C=C/c2ccccc2)CC1	?	i	i	i
O=C(Nc1ccccc1)Nc1cccc2nsnc12	?	i	i	63µM
CCOC(=O)c1cc2c(ccn2C)n1CC(=O)N1CCN(c2ccc(F)cc2)CC1	i	i	i	i
CC(C)[C@H](NS(=O)(=O)c1ccccc1)C(=O)OCC(=O)NC(=O)NC1CCCCC1	16µM	i	nt	nt
CCn1c(C(=O)N2CCCC(C(=O)O)C2)cc2sccc21 (stereo not given)	i	i	i	i
CC(=O)Nc1cccc2ncccc12	i	i	i	i
COc1cccc(C(Nc2ccccn2)c2oc(CO)cc(=O)c2O)c1 (stereo not given)	i	i	i	4.47µM
CC1CCN(CC(=O)c2cccs2)CC1	i	i	i	i
COC(=O)c1ccc(/C=C(\C#N)C(=O)NC(C)c2ccccc2)cc1 (stereo not given)	?	i	i	32µM
Cc1cc(C)n(-c2nc3sc4c(c3c3nnc(SCC(N)=O)n23)CC(C)(C)OC4)n1	?	i	i	i
COc1ccc2c(c1)CCc1cn3nc(C)cc3nc1-2	?	i	-45	i
SMILES	ELG1 DNA repair	Giardia kill	FBPA coupling cs	Sfp inh
Cn1cccc1C(=O)OCc1cc(Cl)cc2c1OCOC2	?	i	i	71µM
Cc1cccc(-c2nc3c(c(SCC(=O)N4CCOCC4)n2)Cc2c(CO)cnc(C)c2O3)c1	?	i	nt	i
Nc1sc2c(c1C(=O)NC1CCS(=O)(=O)C1)CCC2 (stereo not given)	i	i	i	18µM
CCCCn1c(=O)n(C)c(=O)c2c(C(F)(F)F)cc(-c3ccncc3)nc21	14.6µM	i	i	i
Cc1ccccc1Nc1nc(-c2sc(NC(=O)c3ccccc3)nc2C)cs1	?	nt	i	25µM
O=C(Nc1ccccc1N1CCOCC1)C1=NN(c2ccccc2)C(=O)CC1	i	i	nt	nt
Cc1ccc(-c2cc(C(F)F)n3ncc(C(=O)N4CCN(c5ccccn5)CC4)c3n2)cc1	3.66µM	i	i	i
COc1cc(-c2ccc(Nc3ccccc3C(=O)O)c(OC)c2)ccc1Nc1ccccc1C(=O)O	?	i	i	50.1µM
CC1=C(C(=O)Nc2ccccc2)C(c2ccc(C)o2)n2c(s/c(=C\c3ccco3)c2=O)=N1 (stereo not given)	?	i	i	50µM
CCCCCCCCCCCCCC(=O)N[C@H](C)[C@@H](O)c1ccccc1	nt	nt	i	i
OC(CNCCc1ccc(Cl)cc1)COc1ccc2ccccc2c1 (stereo not given)	i	i	i	32µM
Cc1cccc(NC(=S)NNC(=O)c2ccc(O)cc2O)c1C	10.3µM	i	i	i
CCC1Cc2cc(O)ccc2C2=C1c1ccc(O)cc1CC2CC (stereo not given)	nt	nt	i	i
CCCCN(C(=O)c1cc2ccccc2o1)c1c(N)n(CCCC)c(=O)[nH]c1=O	i	i	nt	nt
c1ccc(N2CCN(c3ncnc4sc5c(c34)CCC5)CC2)cc1	16.4µM	i	i	i
COc1ccc(-n2c(/C=C(\C)O)nc(=O)c3c(C)cc(C)nc32)cc1	8.2µM	i	i	i
CCOc1nc2c(c(=O)n(C)c(=O)n2C)n1Cc1ccccc1Cl	8.2µM	i	i	i
Cc1ccccc1NC(=O)/C(=C/c1ccccc1)c1ccccc1	i	i	i	i
Cc1ccc(S(=O)(=O)N2CCN(CCOc3cccc(C)c3)CC2)cc1	i	i	nt	nt
COc1cc(OC)c(C(=O)OCCCOC(=O)c2cc(OC)c(OC)cc2OC)cc1OC	12µM	i	nt	?
CC(=O)O[C@@]12CO[C@@H]1C[C@H](O)[C@@]1(C)C(=O)[C@H](O)C3=C(C)[C@@H](OC(=O)[C@H](O)[C@@H](NC(=O)OC(C)(C)C)c4ccccc4)C[C@](O)([C@@H](OC(=O)c4ccccc4)[C@H]21)C3(C)C	nt	nt	i	8.91µM
c1ccc2c(-c3nc(-c4ccncc4)no3)cccc2c1	?	i	i	10µM
O=C(/C=C/c1ccco1)NC1CCCC1	i	i	i	28.2µM
CCOc1ccc(S(=O)(=O)c2c[nH]c3ccccc3c2=O)cc1	i	i	i	i
COc1ccc(CC(=O)N(Cc2ccccc2)c2ccccc2)cc1S(=O)(=O)N1CCOCC1	16µM	i	i	i
CCCCNC1c2ccccc2C(=O)N1Cc1ccccc1 (stereo not given)	i	i	i	i
Oc1c(N=NC(=S)Nc2ccccc2F)c2ccccc2n1Cc1ccccc1	8.2µM	i	i	i
CN1CCN(C(=S)c2ccc(-c3cc(Cl)ccc3Cl)o2)CC1	i	i	i	?
CC(C)(C)OC(=O)N[C@@H](Cc1ccccc1)c1nnc(S(=O)(=O)Cc2cccc(F)c2)o1	?	i	i	7.9µM
O=C(Oc1ccc(=O)n(-c2ccccc2)n1)c1ccc(F)cc1	i	i	i	i
